Assay results taken from PubChem BioAssay (NCATS).
Results filed as inconclusive are left out. Where a call stands in place of a potency, no number is given. Activity calls are given as the source filed them. Calls follow the shape of the dose curve; as a rule, active = well fitted inhibition curve with a large enough effect; inconclusive = small, poorly fitted or top-dose-only effect; inactive = flat fitted curve, though single readings scatter.

system: CP250; test: qHTS profiling for inhibitors of Plasmodium falciparum proliferation (AID 504749); also: nearly all actives have a fitted effect of over 60% in size; conditions: P. falciparum in erythrocytes, SYBR Green DNA, 72 h; series mostly up to 28.7 µM
In short: (§1)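 Fluorescence of SYBR Green-bound parasite DNA, read at 485/535 nm, served as the growth measure. Infected erythrocytes were cultured with compound 72 h; artemisinin (0.29 uM) and DMSO wells defined the normalization range.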
Potency is read from the fitted curve at half-maximal effect.

Row | SMILES | Potency
1 | N=C(N)c1ccc(OCCCCCOc2ccc(C(=N)N)cc2)cc1 | 2510 nM (active)
2 | OC(Cn1cncn1)(Cn1cncn1)c1ccc(F)cc1F | inactive
3 | CCOC(=O)c1ccc(OC(=O)CCCCCN=C(N)N)cc1 | inactive
4 | CN(CCOc1ccc(CC2SC(=O)NC2=O)cc1)c1ccccn1 (stereo unspecified) | inactive
5 | CC(C)(C#N)c1cc(Cn2cncn2)cc(C(C)(C)C#N)c1 | inactive
6 | NC(=O)c1cccnc1 | inactive
7 | COc1nc(N)nc2c1ncn2[C@@H]1O[C@H](CO)[C@@H](O)[C@@H]1O | inactive
8 | S=P(N1CC1)(N1CC1)N1CC1 | inactive
9 | CN1CCN(c2c(F)cc3c(=O)c(C(=O)O)cn(CCF)c3c2F)CC1 | inactive
10 | COc1ccc(-c2ccc3cc(C(=O)O)ccc3c2)cc1C12CC3CC(CC(C3)C1)C2 | inactive
11 | Cc1nnc(NS(=O)(=O)c2ccc(N)cc2)s1 | inactive
12 | Cc1ccnc2c1NC(=O)c1cccnc1N2C1CC1 | inactive
13 | Nc1[nH]c(=O)ncc1F | inactive
14 | NC(N)=NC(N)=NCCc1ccccc1 | inactive
15 | Nc1nc(N)nc(-c2cc(Cl)ccc2Cl)n1 | inactive
16 | Cc1cccc(Nc2ccncc2S(=O)(=O)NC(=O)NC(C)C)c1 | inactive
17 | O=P(O)(O)C(O)(Cc1cccnc1)P(=O)(O)O | inactive
18 | CCOCC(O)COc1ccc(NC(=O)CC[S+](C)C)cc1 (stereo unspecified) | inactive
19 | Cc1cccc(N(C)C(=S)Oc2ccc3ccccc3c2)c1 | inactive
20 | CN(C)CCc1c[nH]c2ccc(CS(=O)(=O)N3CCCC3)cc12 | inactive
21 | N[C@@H](C(=O)N[C@@H]1C(=O)N2C(C(=O)O)=C(Cl)CS[C@H]12)c1ccccc1 | inactive
22 | COC(=O)Nc1nc2ccc(Sc3ccccc3)cc2[nH]1 | inactive
23 | Cc1noc(NS(=O)(=O)c2ccc(N)cc2)c1C | inactive
24 | CC(C)NCC(O)c1ccc(NS(C)(=O)=O)cc1 (stereo unspecified) | inactive
25 | Nc1ccc(S(=O)(=O)Nc2ccccn2)cc1 | inactive
26 | C[C@]12C=CC(=O)C=C1CC[C@@H]1[C@@H]2C(=O)C[C@@]2(C)[C@H]1CC[C@]2(O)C(=O)CO | inactive
27 | CC(=O)Oc1ccccc1C(=O)Nc1ncc([N+](=O)[O-])s1 | inactive
28 | NCCCC(O)(P(=O)(O)O)P(=O)(O)O | inactive

system: CP252; test: as above; conditions: P. falciparum in erythrocytes, SYBR Green DNA, 72 h; series mostly up to 28.7 µM
In short: as §1

Row | SMILES | Potency
29 | N=C(N)c1ccc(OCCCCCOc2ccc(C(=N)N)cc2)cc1 | 2000 nM (active)
30 | OC(Cn1cncn1)(Cn1cncn1)c1ccc(F)cc1F | inactive
31 | CCOC(=O)c1ccc(OC(=O)CCCCCN=C(N)N)cc1 | inactive
32 | CN(CCOc1ccc(CC2SC(=O)NC2=O)cc1)c1ccccn1 (stereo unspecified) | inactive
33 | CC(C)(C#N)c1cc(Cn2cncn2)cc(C(C)(C)C#N)c1 | inactive
34 | NC(=O)c1cccnc1 | inactive
35 | COc1nc(N)nc2c1ncn2[C@@H]1O[C@H](CO)[C@@H](O)[C@@H]1O | inactive
36 | S=P(N1CC1)(N1CC1)N1CC1 | inactive
37 | CN1CCN(c2c(F)cc3c(=O)c(C(=O)O)cn(CCF)c3c2F)CC1 | inactive
38 | COc1ccc(-c2ccc3cc(C(=O)O)ccc3c2)cc1C12CC3CC(CC(C3)C1)C2 | inactive
39 | Cc1nnc(NS(=O)(=O)c2ccc(N)cc2)s1 | inactive
40 | Cc1ccnc2c1NC(=O)c1cccnc1N2C1CC1 | inactive
41 | Nc1[nH]c(=O)ncc1F | inactive
42 | NC(N)=NC(N)=NCCc1ccccc1 | inactive
43 | Nc1nc(N)nc(-c2cc(Cl)ccc2Cl)n1 | inactive
44 | Cc1cccc(Nc2ccncc2S(=O)(=O)NC(=O)NC(C)C)c1 | inactive
45 | O=P(O)(O)C(O)(Cc1cccnc1)P(=O)(O)O | inactive
46 | CCOCC(O)COc1ccc(NC(=O)CC[S+](C)C)cc1 (stereo unspecified) | inactive
47 | Cc1cccc(N(C)C(=S)Oc2ccc3ccccc3c2)c1 | inactive
48 | CN(C)CCc1c[nH]c2ccc(CS(=O)(=O)N3CCCC3)cc12 | inactive
49 | N[C@@H](C(=O)N[C@@H]1C(=O)N2C(C(=O)O)=C(Cl)CS[C@H]12)c1ccccc1 | inactive
50 | COC(=O)Nc1nc2ccc(Sc3ccccc3)cc2[nH]1 | inactive
51 | Cc1noc(NS(=O)(=O)c2ccc(N)cc2)c1C | inactive
52 | CC(C)NCC(O)c1ccc(NS(C)(=O)=O)cc1 (stereo unspecified) | inactive
53 | Nc1ccc(S(=O)(=O)Nc2ccccn2)cc1 | inactive
54 | C[C@]12C=CC(=O)C=C1CC[C@@H]1[C@@H]2C(=O)C[C@@]2(C)[C@H]1CC[C@]2(O)C(=O)CO | inactive
55 | CC(=O)Oc1ccccc1C(=O)Nc1ncc([N+](=O)[O-])s1 | inactive
56 | NCCCC(O)(P(=O)(O)O)P(=O)(O)O | inactive
